Only some compounds are listed: those with a hit (about 4.1% of all), similar ones and a draw of the others.
Peg3 prom inh: Peg3 promoter-driven luciferase inhibitors, primary screen, cell-based, HeLa, luciferase luminescence | inhibition, % at 20 µM | HeLa PEG-Prom luciferase reporter, overnight | hit rate 1.7% among 360,000;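 active = inhibition of at least 50% at 20 µM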
TROY signal inh: inhibitors of TROY-driven NF-kB signaling, primary screen, Q293 LMP1-TROYcd cells, NF-kB luciferase, uHTS; Q293 LMP1-TROYcd NF-kB luciferase reporter, 4 h; inhibition, % at 10 µM; hit rate 0.98% among 360,000; AID 1347056, 2019;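 active = compounds whose plate-normalised and pattern-corrected inhibition of the luciferase reporter signal at the single screening dose is 50% or more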
TWEAK-Fn14 inh: inhibitors of TWEAK-Fn14 signaling, primary screen, luciferase reporter cells, uHTS; hit rate 2% among 360,000; inhibition, % at 10 µM; TWEAK-stimulated Fn14 reporter cells, luciferase luminescence, 8 h; in the data active = inhibition above about 50%
LMP1 NFkB inh: EBV LMP1-driven NF-kappaB luciferase reporter inhibitors, primary screen, cell-based, luminescence, single point. LMP1-induced NF-kappaB luciferase reporter cells. inhibition, % at 12.5 µM. hit rate 0.69% among 350,000; in the data active = inhibition above about 41%;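 note: 0% = neutral control wells and 100% = reference inhibitor control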
TRPM1 prom inh: inhibitors of MITF-dependent TRPM1 promoter reporter, primary screen, cell-based, SK-MEL-5, single point, luciferase. hit rate 0.83% among 330,000. SK-MEL-5 TRPM1 promoter luciferase, 24 h. inhibition, % at 12.5 µM;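 active = mean inhibition across replicates of 60% or more, whatever share of single replicates reaches that level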
Shn3 3UTR inh: reduction of Shn3 3'UTR firefly luciferase signal, primary screen, Schnurri-3 inhibitor project, cell-based, Clone20 osteoblasts, set 2 | Clone20 osteoblast Shn3 3'UTR firefly luciferase, 24 h | inhibition, % at 12.5 µM | hit rate 0.52% among 360,000;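 active = mean inhibition of at least 75% with every replicate also reaching 75%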;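 note: 0% = median of neutral control wells and 100% = pilot-screen positive control compound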
Active calls of the source: *; u = inconclusive; x = no result shown.

SMILES	Peg3 prom inh	TROY signal inh	TWEAK-Fn14 inh	LMP1 NFkB inh	TRPM1 prom inh	Shn3 3UTR inh
O=C(CNC(=O)c1ccccc1Cl)N/N=C/c1ccc([N+](=O)[O-])s1	-10	3	-28	-4	46	24
O=[N+]([O-])c1cccc2c(N3CCCC3)ccnc12	-27	-19	0	-38	81*	62
COCCNC(=O)/C(C#N)=C/c1cccc(/C=C(\C#N)C(=O)NCCOC)c1	20	28	65*	16	65*	9
CC(=O)NC(Cc1ccccc1C)C(=O)NC1CCN(C(=O)c2ccc(C)cc2)CC1 (stereo not drawn)	6	-6	11	1	9	-22
N[C@H]1C(O)O[C@H](CO)[C@@H](O)[C@@H]1O (stereo partly drawn)	-7	-4	0	-12	-1	-3
COc1cccc2oc3cc(C#CC4(O)CCCCC4)ccc3c(=O)c12	-95	77*	73*	-36	-25	-24
COc1ccc(OC)c(NC(=O)c2cccc(N3C(=O)C4C5CCC(C5)C4C3=O)c2)c1 (stereo not drawn)	19	8	12	9	13	38
CC(C)CC(NC(=O)OCc1ccccc1)C(=O)NC(Cc1ccccc1)C(=O)CCl (stereo not drawn)	93*	-8	34	2	114*	64
COc1cccc(CNC(=O)C2CCN(S(=O)(=O)c3ccc4c(c3)C(C)(C)C(=O)N4C)CC2)c1	-4	9	8	x	x	8
O=C(Nc1ccc(OCC(=O)N2CCOCC2)cc1)c1ccccc1Cl	-84	-40	-13	51*	-39	-44
Cc1n(CC(O)COC2CCCCC2)c2ccccc2[n+]1C (stereo not drawn)	-1	x	76*	0	2	-4
CCOc1ccc(/C=N/Nc2cc(N3CCOCC3)ncn2)c(O)c1	34	0	-11	56*	x	93*
CC(c1ccccc1)n1c(N2CCN(C)CC2)nc2c1c(=O)[nH]c(=O)n2C (stereo not drawn)	13	-5	-7	2	2	6
CCOc1ccc(NS(=O)(=O)c2ccc(NS(C)(=O)=O)cc2)cc1	11	10	-14	5	-7	27
Cn1cccc1Cc1nnc(SCC(=O)N2CCc3ccccc32)n1-c1ccc(F)cc1	11	10	57*	-8	9	-17
CCCCNC(=S)NCC(c1ccccc1)c1c[nH]c2ccccc12 (stereo not drawn)	23	14	18	-5	15	11
O=C(Nc1nc(-c2cccs2)cs1)c1cccc(S(=O)(=O)N2CCCCC2)c1	-6	30	23	-1	5	x
CCOC(=O)N1CCN(C(=O)CCc2ccc(S(=O)(=O)NC(C)(C)C)cc2)CC1	10	15	-14	6	7	-4
Fc1ccc(Sc2nc(-c3ccccc3)nnc2C(F)(F)F)cc1	84*	30	38	1	19	14
OCC1CCCC(n2cnc3c(=S)nc[nH]c32)O1 (stereo not drawn)	21	3	-12	-21	60	-16
Nc1ncnc(Sc2ncccn2)c1[N+](=O)[O-]	101*	31	71*	-57	79*	-13
CN(C)CCCNc1nc2cc(-c3cccc(C(F)(F)F)c3)sc2c(=O)n1C	96*	-32	-52	x	x	-10
O=C1OCC2=C1C(c1ccc3c(c1)OCO3)c1cc3c(cc1O2)OCO3 (stereo not drawn)	24	13	1	59*	2	-7
Cc1c(N=Cc2nc3ccccc3n2C)c(=O)n(-c2ccccc2)n1C	-65	64*	62*	-8	6	-7
O=C(CCl)N1c2ccccc2Oc2ccc3ccccc3c21	-85	73*	69*	-8	88*	11
SMILES	Peg3 prom inh	TROY signal inh	TWEAK-Fn14 inh	LMP1 NFkB inh	TRPM1 prom inh	Shn3 3UTR inh
Cc1ccc(S(=O)(=O)N2CCC(=O)N([C@H](COCc3cccc(C)c3)C(C)C)CC2)cc1	x	-3	-16	x	x	x
Cc1ccc(NCc2nnc(SCC(=O)c3ccc4c(c3)OCCO4)o2)c(C)c1	4	77*	31	-5	9	-8
NS(=O)(=O)c1ccc(NC(=O)NC2CC(=O)N(c3ccc4c(c3)OCCO4)C2)cc1 (stereo not drawn)	-4	-16	-4	2	-12	7
O=C(c1ccccc1)C(O)C(c1ccccc1)N1CCOCC1 (stereo not drawn)	-28	-6	4	10	12	1
Cc1ccc2nc(-c3ccc(NC(=O)COC(=O)c4ccco4)cc3)sc2c1	-77	7	52*	18	-38	-2
CCOC(=O)c1ccc(NC(=O)COc2ccc(CNCCO)cc2OCC)cc1	-7	16	40	-7	-5	2
Cc1cc(C(=O)CSc2ccccc2)cc(C)c1O	-279	-64	-12	7	-55	-61
O=C(c1cccs1)N1CCN=C1SCc1ccc(F)cc1	-2	73*	7	0	-14	-5
COC(=O)c1ccc(C(=O)OC)c(NC(=O)CN2CCN(c3ccccc3OC)CC2)c1	52*	17	27	15	10	18
COc1ccc(C(=O)NCCS(=O)(=O)N(C)Cc2ccccc2)cc1	-1	-7	8	-4	1	-23
CCN(CC)CCN(C(=O)C1=COCCO1)c1nc2c(OC)ccc(OC)c2s1	0	-14	-10	7	1	-5
Cc1nc(NC(=O)c2ccccc2)sc1-c1csc(NCc2ccccc2)n1	-25	-37	43	8	-8	6
COc1ccc(C(=O)N2CCN(c3ccc([N+](=O)[O-])c(NCCc4ccc(OC)c(OC)c4)c3)CC2)cc1	30	63*	92*	33	79*	75
Cc1ccccc1-n1c(SCC(=O)O)nc2sc3c(c2c1=O)CCCC3	17	9	0	-13	-9	18
CCOC(=O)C1CCCN(C(=O)C(C)(C)Oc2ccc(Cl)cc2)C1 (stereo not drawn)	24	19	86*	1	2	20
Cc1ccc(S(=O)(=O)N(C)CC(=O)Oc2ccc(-c3nnco3)cc2)cc1	-4	10	2	2	4	-14
COc1ccc(C(=O)OCC(=O)c2c[nH]c3ccccc23)cc1OC	-71	-12	5	67*	-9	-37
O=[N+]([O-])c1cccnc1N1CCN(Cc2ccc3c(c2)OCO3)CC1	-47	5	-5	-8	-7	12
CN(CC(=O)Nc1c(Cl)cccc1Cl)C(=O)c1ccc2ccccc2n1	-59	-15	-1	-15	-22	-14
FC(F)(F)c1cccc(NC(=S)NC(c2ccccc2)c2ccccc2)c1	50*	47	34	-11	18	u
COc1ccc(-c2ccc3c(c2)S(=O)(=O)c2cccc(C(=O)NCCOc4ccccc4Cl)c2C3=O)cc1OC	87*	54*	7	-80	69*	13
